Our source for the Potency and outcome values is PubChem BioAssay (Tox21).

Molecules are shown by their SMILES. Results filed as inconclusive are left out. Activity calls are given as the source filed them. Unless noted, calls come from the whole dose curve; as a rule, active = well fitted curve in the direction sought with a large enough effect in the repeat runs; inconclusive = weak or mixed curves; inactive = no such curve, though single readings can be large; an effect the other way counts as inactive or inconclusive.

Test [1] can be described thus: qHTS assay for small molecule agonists of the p53 signaling pathway (AID 651631; calls by dose curve; note: nearly all actives have a fitted effect of over 15% in size). Summed up:
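Quantitative high-throughput format: 4,000 p53RE-bla HCT-116 cells/well, 5 h pre-incubation, 16 h compound exposure at 37 °C, 2 h room-temperature substrate step, fluorescence intensity measured.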
In general terms: In qHTS, concentration-response curves come from the screen itself.

A short description of test [2]: qHTS assay for small molecules that induce genotoxicity in human embryonic kidney cells expressing luciferase-tagged ATAD5 (AID 651632). Note: nearly all actives have a fitted effect of over 15% in size. Summed up:
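Increased luciferase signal from ATAD5-tagged reporter cells indicates DNA-damage-driven ATAD5 induction. HEK293T cells are treated for 16 hr at 37C before detection with Amplite.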

Test [3] can be described thus: qHTS assay for small molecule agonists of the p53 signaling pathway - cell viability (AID 651633; calls by dose curve;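 note: p53RE-bla HCT reporter cells with a stable beta-lactamase p53 reporter; series mostly up to about 83 µM; nearly all actives have a fitted effect of over 30% in size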). A digest of the protocol:
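p53RE-bla cells, seeded at 4,000 per well and rested 5 h at 37 C/5% CO2, received compounds in DMSO for 16 h at 37 C. CellTiter-Glo was then added, and luminescence was read after 30 min at room temperature to gauge cytotoxicity.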

Test [4] is described as follows: qHTS assay for small molecules that induce genotoxicity in human embryonic kidney cells expressing luciferase-tagged ATAD5 - cell viability (AID 651634; calls by dose curve; note: nearly all actives have a fitted effect of over 25% in size). A digest of the protocol: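 Cytotoxicity counterscreen in HEK293T cells bearing an ATAD5-luciferase reporter: live-cell protease activity measured by CellTiter-Fluor fluorescence after 15.5 hr compound exposure.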

Test [5] is described as follows: qHTS assay for small molecule disruptors of the mitochondrial membrane potential - cell viability (AID 720634; calls by dose curve;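 note: human HepG2 liver cancer cells; series mostly up to about 83 µM; nearly all actives have a fitted effect of over 20% in size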). Summed up:
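After overnight attachment at 37 C, HepG2 cells received compound or DMSO vehicle for 1 hr. Viability is then taken from ATP-driven luminescence following a 30 min room-temperature CellTiter-Glo step.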

The nature of test [6]: qHTS assay to test for compound auto fluorescence at 590 nm (red) in HepG2 cells (AID 720674). Summed up: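 Intrinsic compound fluorescence in the red window (Ex/Em 540/590 nm) is measured in attached HepG2 cells exposed for 1 hr, DMSO vehicle as baseline, benchmarked to Rose Bengal sodium.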
Test [7] can be described thus: qHTS assay to test for compound auto fluorescence at 535 nm (green) in HepG2 cells (AID 720675).
Test [8] in a line: qHTS assay to test for compound auto fluorescence at 460 nm (blue) in HEK293 cells (AID 720678). Summed up:
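Measured: blue fluorescence (Ex 405/Em 460 nm) of compound-treated HEK293 cells, incubated overnight at 37C with 5% CO2 and scaled to triamterene equivalents.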

Test [9] in a line: qHTS assay to test for compound auto fluorescence at 590 nm (red) in HEK293 cells (AID 720679). A digest of the protocol:
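Using HEK293 cells at 2,000 per well, the screen added 23 nL of each compound after cell attachment and incubated overnight (37C, 5% CO2). The plate reader then captured red-label fluorescence, Ex/Em 540/590nm.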

Test [10] can be described thus: qHTS assay to test for compound auto fluorescence at 535 nm (green) in HEK293 cells (AID 720680).
Test [11] in a line: qHTS assay to test for compound auto fluorescence at 460 nm (blue) in HEK293 cell free culture (AID 720681). Summed up:
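Test compounds were pinned into cell-free culture medium (DMEM with 10% FBS) and fluorescence was read directly at Ex/Em 405/460 nm. Signals were expressed as fluorescence equivalents of triamterene, with DMSO vehicle as control.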

Test [12] in a line: qHTS assay to test for compound auto fluorescence at 535 nm (green) in HEK293 cell free culture (AID 720682). Summed up: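 Measurement is a direct plate read of green fluorescence (485 nm in, 535 nm out) after compound addition to serum-supplemented DMEM lacking cells, with fluorescein used to express intensities.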
The nature of test [13]: qHTS assay to test for compound auto fluorescence at 590 nm (red) in HEK293 cell free culture (AID 720683). Summed up:
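Tox21 10K library compounds were pinned into cell-free DMEM with 10% FBS and fluorescence was read at excitation 540 nm. Activity is expressed as Rose Bengal sodium equivalency.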

The nature of test [14]: qHTS assay to test for compound auto fluorescence at 590 nm (red) in HepG2 cell free culture (AID 720684). Summed up:
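Measured in medium alone (MEM containing 10% FBS) following pintool addition of compound; emission at 590 nm with 540 nm excitation, referenced to Rose Bengal sodium.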

Test [15] can be described thus: qHTS assay to test for compound auto fluorescence at 460 nm (blue) in HepG2 cell free culture (AID 720685). Summed up:
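Compound (23 nL) or DMSO pinned into cell-free MEM with 10% FBS; blue fluorescence read at 405/460 nm excitation/emission, expressed as auto-fluorescence equivalency to triamterene.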

The nature of test [16]: qHTS assay to test for compound auto fluorescence at 535 nm (green) in HepG2 cell free culture (AID 720686).
Test [17] can be described thus: qHTS assay to test for compound auto fluorescence at 460 nm (blue) in HepG2 cells (AID 720687). Summed up: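 Cells (2,000/well in MEM with 10% FBS) attached overnight at 37 C, then were exposed to compound or DMSO for 1 hr at 37 C, 5% CO2. Fluorescence read at Ex/Em 405/460 nm, expressed as triamterene-equivalent signal.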
Test [18] is described as follows: qHTS assay to identify small molecule antagonists of the glucocorticoid receptor (GR) signaling pathway - cell viability counter screen (AID 720693). Note: nearly all actives have a fitted effect of over 55% in size.
Test [19] is described as follows: qHTS assay for identifying genotoxic compounds that show differential cytotoxicity against isogenic chicken DT40 cell lines with known DNA damage response pathways - wild type cell line (AID 743012). Note: potency is the fitted concentration of half-maximal effect; nearly all actives have a fitted effect of over 60% in size. Summed up:
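Cells (DT40 wild type, 300/well) are treated with DMSO-dissolved compounds after a ~0.5 h pre-incubation and kept 40 h at 37 C/5% CO2. Viability is then measured by CellTiter-Glo luminescence following 30 min at room temperature.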

Test [20] in a line: qHTS assay for identifying genotoxic compounds that show differential cytotoxicity against isogenic chicken DT40 cell lines with known DNA damage response pathways - Rev3 mutant cell line (AID 743014). Note: potency is the fitted concentration of half-maximal effect; nearly all actives have a fitted effect of over 55% in size.
Test [21] can be described thus: qHTS assay for identifying genotoxic compounds that show differential cytotoxicity against isogenic chicken DT40 cell lines with known DNA damage response pathways - Rad54/Ku70 mutant cell line (AID 743015). Note: potency is the fitted concentration of half-maximal effect; nearly all actives have a fitted effect of over 60% in size.
Test [22] is described as follows: qHTS assay to identify small molecule antagonists of the androgen receptor (AR) signaling pathway - cell viability counter screen (AID 743033; note: nearly all actives have a fitted effect of over 45% in size).
The nature of test [23]: qHTS assay to identify small molecule antagonists of the androgen receptor (AR) signaling pathway using the MDA cell line - cell viability counter screen (AID 743041; note: nearly all actives have a fitted effect of over 45% in size). A digest of the protocol:
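Viability counter screen run alongside the AR antagonist reporter: cells seeded 5 h before compound, R1881 added, 16 h incubation at 37C without CO2, fluorescent CellTiter-Fluor signal quantified.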

Test [24] in a line: qHTS assay to identify small molecule antagonists of the thyroid receptor (TR) signaling pathway - cell viability counter screen (AID 743064). Note: potency is the fitted concentration of half-maximal effect; nearly all actives have a fitted effect of over 50% in size. A digest of the protocol: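 Compounds were tested on GH3.TRE-Luc cells in the presence of T3 at 1 nM final. Following 23.5 h at 37 °C, cell viability was quantified by CellTiter-Fluor.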
The nature of test [25]: qHTS assay to identify small molecule antagonists of the thyroid receptor (TR) signaling pathway (AID 743065). Note: potency is the fitted concentration of half-maximal effect; nearly all actives have a fitted effect of over 55% in size. Summed up:
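GH3.TRE-Luc rat pituitary cells carrying two TR response elements driving luciferase were plated for 4 h, given compound plus 1 nM T3 (final), and incubated 23.5 h at 37 C. ONE-Glo luminescence measured reporter inhibition; CellTiter-Fluor fluorescence tracked cytotoxicity.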

Test [26] concerns thyroid hormone receptor (rat, GH3 cells). The test is described as follows: qHTS assay to identify small molecule agonists of the thyroid receptor (TR) signaling pathway (AID 743066; calls by dose curve).
A short description of test [27]: qHTS assay to identify small molecule antagonists of the estrogen receptor alpha (ER-alpha) signaling pathway using the BG1 cell line - cell viability counter screen (AID 743081).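 Note: compound given together with 17beta-estradiol as the ER stimulus; series mostly up to about 70 µM; nearly all actives have a fitted effect of over 45% in size.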
The target in test [28] is Acetylcholinesterase (Homo sapiens) (UniProt P22303). The test is described as follows: Acetylcholinesterase (AChE) small molecule antagonists: enzyme-based qHTS assay (AID 1347397; calls by dose curve; note: nearly all actives have a fitted effect of over 55% in size). The note with it: Potency: AChE enzyme activity inhibition; outcome: AChE enzyme activity inhibition. A digest of the protocol: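 Human recombinant acetylcholinesterase; substrate acetylthiocholine; thiocholine quantified with DTNB (colorimetric). Compound preincubation 30 min RT; reaction 10 min RT.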

For test [29] the target is unchanged. As to the kind of experiment: Acetylcholinesterase (AChE) small molecule antagonists: enzyme-based qHTS assay with human liver microsomes (AID 1347399; calls by dose curve; note: nearly all actives have a fitted effect of over 60% in size). As to conditions: Potency: qHTS inhibition; outcome: qHTS inhibition. A digest of the protocol:
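Recombinant human AChE (50 mU/mL in the enzyme mix) and human liver microsomes (0.25 mg/mL final) were preincubated with compound and NADPH (0.25 mg/mL final) for 30 min at 37 C. Acetylthiocholine/DTNB was then added; thiocholine was read colorimetrically after 10 min at room temperature.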

Test [30] has the same target. As to the kind of experiment: Acetylcholinesterase (AChE) small molecule antagonists: fluorescence cell-based qHTS assay (AID 1347398; calls by dose curve; note: potency is the fitted concentration of half-maximal effect; nearly all actives have a fitted effect of over 50% in size). The note with it: Potency: AChE activity; outcome: AChE activity. Summed up: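 Thiocholine generated from acetylthiocholine by SH-SY5Y cell AChE is detected with Thiolite Green (Ex/Em 490/520 nm) after 40 min at room temperature, following 30 min compound pretreatment at 37 C.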

Chain of Acetylcholinesterase (Homo sapiens) (P22303 whole entry, looked up): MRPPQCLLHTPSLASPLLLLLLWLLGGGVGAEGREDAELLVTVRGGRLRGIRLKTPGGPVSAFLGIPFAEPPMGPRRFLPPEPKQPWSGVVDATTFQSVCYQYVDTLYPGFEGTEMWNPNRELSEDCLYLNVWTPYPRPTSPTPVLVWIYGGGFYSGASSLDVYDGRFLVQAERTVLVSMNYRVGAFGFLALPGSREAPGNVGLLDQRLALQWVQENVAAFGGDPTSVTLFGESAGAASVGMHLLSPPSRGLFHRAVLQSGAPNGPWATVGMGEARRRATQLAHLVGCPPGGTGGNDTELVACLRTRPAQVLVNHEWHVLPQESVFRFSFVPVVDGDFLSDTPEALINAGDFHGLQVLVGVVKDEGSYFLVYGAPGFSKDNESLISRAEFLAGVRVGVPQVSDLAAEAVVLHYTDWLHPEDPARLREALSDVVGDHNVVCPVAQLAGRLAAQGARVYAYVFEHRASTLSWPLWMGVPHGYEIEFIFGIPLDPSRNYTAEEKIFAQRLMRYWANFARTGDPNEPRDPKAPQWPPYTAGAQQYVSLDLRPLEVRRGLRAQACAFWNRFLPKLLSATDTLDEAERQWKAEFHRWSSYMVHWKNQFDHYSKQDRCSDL

Turning to `CCC(=O)O[C@](Cc1ccccc1)(c1ccccc1)[C@H](C)CN(C)C`, the Potency result in test [1], in [3], in [4], in test [18], in test [22] and in [27] was “inactive” throughout. Moreover, the outcome in [2], in test [5], in [6], in [7], in test [8] and in test [9] was inactive. Moreover, the call in test [10], in test [11], in test [12], in test [13], in [14] and in test [15] was inactive. Moreover, the result in test [16], in test [17], in test [23] and in test [26] was inactive. For the same compound, the Potency in test [19] is 38 µM (active); in [20], 60.3 µM (active); in test [21] it was 67.6 µM (active); in test [24], 26.9 µM (active); in [25] it was 53.7 µM (active).
For `N#C/C(=C1/SC[C@@H](c2ccc(Cl)cc2Cl)S1)n1ccnc1`, the Potency entry in [28] and in test [29] was “inactive” in each case.
As to `Cc1cc(O)ccc1O`, the Potency in test [30] is 71.8 µM (active). For the same compound, the Potency entry in [29] is “inactive”.
As to `Oc1ccc(Cl)cc1C1CCCC1`, the Potency result in test [29] is “inactive”.
